The values below come from PMC7862700, “An all-to-all approach to the identification of sequence-specific readers for epigenetic DNA modifications on cytosine”.

Common to all, as to test: DAPPL (digital affinity profiling via proximity ligation, sequencing); 10 mM Tris-HCl pH 7.5, 50 mM NaCl, 1 mM DTT, 4% glycerol, room temperature, 30 min; GST-TFs on glutathione beads, 16-mer random dsDNA library, 0.1% formaldehyde crosslink after washing; high values mean tight binding
Holding throughout (details): protein: recombinant; tags: N-terminal GST; dsDNA, one strand shown

One experiment deals with T1, FLI1 (Homo sapiens, UniProt Q01543 1-452).
T1 sequence: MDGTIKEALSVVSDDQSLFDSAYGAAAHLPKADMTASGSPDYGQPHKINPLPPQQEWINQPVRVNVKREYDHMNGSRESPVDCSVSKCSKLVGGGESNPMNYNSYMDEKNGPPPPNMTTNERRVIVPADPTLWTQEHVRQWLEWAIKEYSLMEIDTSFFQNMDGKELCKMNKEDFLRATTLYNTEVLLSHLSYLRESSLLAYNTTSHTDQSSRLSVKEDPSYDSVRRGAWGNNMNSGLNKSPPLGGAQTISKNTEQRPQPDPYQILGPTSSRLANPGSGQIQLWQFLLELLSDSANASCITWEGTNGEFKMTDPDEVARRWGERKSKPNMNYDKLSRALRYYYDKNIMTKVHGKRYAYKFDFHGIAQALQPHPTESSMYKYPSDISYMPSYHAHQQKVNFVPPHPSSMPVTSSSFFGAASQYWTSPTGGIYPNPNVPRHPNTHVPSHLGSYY
Summed up:
(§1)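 Binding signal is given per hexamer as its read frequency for a factor divided by its frequency in the tag-only sample. GST-fused human transcription factors were expressed in yeast, captured on glutathione beads, barcoded with DNA and pooled with that sample, then incubated with 200 nmole of a 16-mer random double-stranded DNA library in Tris/NaCl/DTT/glycerol buffer for 30 min at room temperature. The pools were then washed, crosslinked, proximity-ligated, amplified by PCR and sequenced on an Illumina NextSeq500.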

For another experiment, the target named is T2, ELK1 (Homo sapiens, UniProt P19419 1-428).
T2 sequence: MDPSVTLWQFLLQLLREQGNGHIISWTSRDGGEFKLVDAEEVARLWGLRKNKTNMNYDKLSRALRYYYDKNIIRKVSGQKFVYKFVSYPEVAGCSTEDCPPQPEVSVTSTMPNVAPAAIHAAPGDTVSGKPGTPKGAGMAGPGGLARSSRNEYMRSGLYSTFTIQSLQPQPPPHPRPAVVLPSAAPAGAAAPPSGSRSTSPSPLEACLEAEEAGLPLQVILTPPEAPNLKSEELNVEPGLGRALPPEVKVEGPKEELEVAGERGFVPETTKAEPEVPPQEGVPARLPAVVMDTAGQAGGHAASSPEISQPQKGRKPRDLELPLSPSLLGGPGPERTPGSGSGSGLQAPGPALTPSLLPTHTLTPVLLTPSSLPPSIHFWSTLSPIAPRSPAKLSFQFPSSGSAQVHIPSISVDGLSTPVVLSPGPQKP
Summed up:
as §1

The target of the next experiment is T3, GABPA (Homo sapiens, UniProt Q06546 1-454).
T3 sequence: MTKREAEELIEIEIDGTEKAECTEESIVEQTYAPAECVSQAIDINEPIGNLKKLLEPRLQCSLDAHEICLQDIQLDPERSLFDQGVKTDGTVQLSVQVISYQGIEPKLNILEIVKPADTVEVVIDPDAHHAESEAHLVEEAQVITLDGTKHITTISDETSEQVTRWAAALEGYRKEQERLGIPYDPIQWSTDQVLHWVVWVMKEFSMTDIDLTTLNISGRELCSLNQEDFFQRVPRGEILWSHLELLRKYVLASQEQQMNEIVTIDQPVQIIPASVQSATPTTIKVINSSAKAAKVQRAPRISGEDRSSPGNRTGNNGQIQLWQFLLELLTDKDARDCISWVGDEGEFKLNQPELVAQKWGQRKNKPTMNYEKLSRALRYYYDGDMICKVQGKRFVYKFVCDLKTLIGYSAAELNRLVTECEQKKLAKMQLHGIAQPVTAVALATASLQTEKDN
Summed up:
as §1

The next experiment concerns the target T4, ERG (Homo sapiens, UniProt P11308 1-479).
T4 sequence: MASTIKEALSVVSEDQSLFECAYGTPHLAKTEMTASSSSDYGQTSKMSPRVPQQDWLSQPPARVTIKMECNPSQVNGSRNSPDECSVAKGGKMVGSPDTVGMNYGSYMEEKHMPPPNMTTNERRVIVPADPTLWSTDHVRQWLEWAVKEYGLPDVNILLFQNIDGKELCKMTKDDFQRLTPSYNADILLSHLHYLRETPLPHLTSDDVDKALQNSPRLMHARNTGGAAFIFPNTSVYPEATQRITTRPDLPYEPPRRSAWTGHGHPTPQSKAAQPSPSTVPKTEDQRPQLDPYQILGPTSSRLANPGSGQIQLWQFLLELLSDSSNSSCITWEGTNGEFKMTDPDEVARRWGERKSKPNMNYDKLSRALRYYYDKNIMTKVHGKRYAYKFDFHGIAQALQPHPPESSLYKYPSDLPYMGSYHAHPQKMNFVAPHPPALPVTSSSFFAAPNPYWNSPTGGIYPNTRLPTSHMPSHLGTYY
In a few lines:
as §1

The target of a further experiment is ELF1 (Homo sapiens, UniProt P32519 1-619). In a few lines: as §1
ELF1, sequence (P32519 whole entry): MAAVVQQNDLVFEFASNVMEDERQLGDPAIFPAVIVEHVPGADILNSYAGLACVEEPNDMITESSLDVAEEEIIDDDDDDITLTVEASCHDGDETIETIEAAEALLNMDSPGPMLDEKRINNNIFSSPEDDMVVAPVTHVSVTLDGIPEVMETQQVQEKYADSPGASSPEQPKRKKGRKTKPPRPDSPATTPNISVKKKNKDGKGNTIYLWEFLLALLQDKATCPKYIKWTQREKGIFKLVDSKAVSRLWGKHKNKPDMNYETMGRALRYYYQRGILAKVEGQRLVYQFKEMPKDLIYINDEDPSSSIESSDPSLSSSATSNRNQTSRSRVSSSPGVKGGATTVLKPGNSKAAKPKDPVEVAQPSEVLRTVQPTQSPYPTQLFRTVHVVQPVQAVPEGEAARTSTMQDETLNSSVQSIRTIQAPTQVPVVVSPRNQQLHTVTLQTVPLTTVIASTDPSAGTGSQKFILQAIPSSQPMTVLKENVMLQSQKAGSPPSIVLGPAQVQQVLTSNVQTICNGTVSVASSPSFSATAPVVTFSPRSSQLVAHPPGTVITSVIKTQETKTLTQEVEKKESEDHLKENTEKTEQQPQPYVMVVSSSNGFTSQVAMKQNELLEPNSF
Another experiment addresses T5, EHF (Homo sapiens, UniProt Q9NZC4 1-300).
T5 sequence: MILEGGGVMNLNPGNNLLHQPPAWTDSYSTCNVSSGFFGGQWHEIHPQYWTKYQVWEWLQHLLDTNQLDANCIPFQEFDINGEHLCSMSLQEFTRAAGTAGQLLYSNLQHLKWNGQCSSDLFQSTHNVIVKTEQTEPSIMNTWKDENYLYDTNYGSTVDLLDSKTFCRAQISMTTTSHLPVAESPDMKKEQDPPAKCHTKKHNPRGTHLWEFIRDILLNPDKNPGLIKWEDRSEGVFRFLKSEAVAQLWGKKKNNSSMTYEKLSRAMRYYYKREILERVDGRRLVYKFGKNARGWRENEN
Summed up:
as §1

For a further experiment, the target named is SPI1 (Homo sapiens, UniProt P17947 1-270). In a few lines:
as §1

For another experiment, the target named is SPIB (Homo sapiens, UniProt Q01892 1-262). In a few lines: as §1
SPIB, sequence (Q01892 whole entry): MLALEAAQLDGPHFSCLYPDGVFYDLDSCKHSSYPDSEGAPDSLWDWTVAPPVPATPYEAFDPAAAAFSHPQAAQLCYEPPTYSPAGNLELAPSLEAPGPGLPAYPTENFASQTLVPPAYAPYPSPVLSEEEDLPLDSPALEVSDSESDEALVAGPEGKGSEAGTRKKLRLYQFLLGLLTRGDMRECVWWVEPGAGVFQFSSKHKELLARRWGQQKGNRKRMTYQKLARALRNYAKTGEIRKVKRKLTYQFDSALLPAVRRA
A further experiment deals with T6, ELK3 (Homo sapiens, UniProt P41970 1-407).
T6 sequence: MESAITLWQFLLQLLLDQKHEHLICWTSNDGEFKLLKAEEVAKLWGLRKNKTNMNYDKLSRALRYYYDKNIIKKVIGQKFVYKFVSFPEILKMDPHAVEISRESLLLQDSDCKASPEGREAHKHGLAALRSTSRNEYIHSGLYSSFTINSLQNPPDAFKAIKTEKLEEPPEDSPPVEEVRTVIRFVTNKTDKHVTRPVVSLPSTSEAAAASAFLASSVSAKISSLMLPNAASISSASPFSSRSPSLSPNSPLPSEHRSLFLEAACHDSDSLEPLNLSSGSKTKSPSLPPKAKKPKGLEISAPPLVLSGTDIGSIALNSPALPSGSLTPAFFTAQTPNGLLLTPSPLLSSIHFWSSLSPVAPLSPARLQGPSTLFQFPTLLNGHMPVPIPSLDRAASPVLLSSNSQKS
In a few lines:
as §1

On to TTTTAA, for which the binding signal in the experiment with FLI1 is 1.26 fold enrichment (6-mer frequency, TF over GST control); in the experiment with ELK1, 1.28 fold enrichment (6-mer frequency, TF over GST control); with GABPA, 1.25 fold enrichment (6-mer frequency, TF over GST control); with ERG it was 1.2 fold enrichment (6-mer frequency, TF over GST control); with ELF1, 1.29 fold enrichment (6-mer frequency, TF over GST control); with EHF, 1.22 fold enrichment (6-mer frequency, TF over GST control). For the same sequence, the binding signal is 1.32 fold enrichment (6-mer frequency, TF over GST control) with SPI1; 1.26 fold enrichment (6-mer frequency, TF over GST control) with SPIB; 1.3 fold enrichment (6-mer frequency, TF over GST control) with ELK3.

TCTAAA: the binding signal is 1.24 fold enrichment (6-mer frequency, TF over GST control) with FLI1; 1.22 fold enrichment (6-mer frequency, TF over GST control) with ELK1; 1.26 fold enrichment (6-mer frequency, TF over GST control) with GABPA; 1.24 fold enrichment (6-mer frequency, TF over GST control) in the experiment with ERG; 1.21 fold enrichment (6-mer frequency, TF over GST control) with ELF1; 1.2 fold enrichment (6-mer frequency, TF over GST control) with EHF. In addition, the binding signal is 1.18 fold enrichment (6-mer frequency, TF over GST control) with SPI1; 1.16 fold enrichment (6-mer frequency, TF over GST control) with SPIB; 1.2 fold enrichment (6-mer frequency, TF over GST control) in the experiment with ELK3.

As for TATAAA, the binding signal with FLI1 was 1.17 fold enrichment (6-mer frequency, TF over GST control); with ELK1 it was 1.29 fold enrichment (6-mer frequency, TF over GST control); with GABPA, 1.21 fold enrichment (6-mer frequency, TF over GST control); with ERG it was 1.18 fold enrichment (6-mer frequency, TF over GST control); in the experiment with ELF1 it was 1.21 fold enrichment (6-mer frequency, TF over GST control); in the experiment with EHF it was 1.28 fold enrichment (6-mer frequency, TF over GST control). Also, the binding signal in the experiment with SPI1 was 1.26 fold enrichment (6-mer frequency, TF over GST control); with SPIB it was 1.3 fold enrichment (6-mer frequency, TF over GST control); with ELK3, 1.26 fold enrichment (6-mer frequency, TF over GST control).

For the sequence AGATTC, the binding signal was 1.15 fold enrichment (6-mer frequency, TF over GST control) with FLI1; 1.14 fold enrichment (6-mer frequency, TF over GST control) with ELK1; 1.16 fold enrichment (6-mer frequency, TF over GST control) in the experiment with GABPA; 1.19 fold enrichment (6-mer frequency, TF over GST control) with ERG; 1.21 fold enrichment (6-mer frequency, TF over GST control) with ELF1; 1.2 fold enrichment (6-mer frequency, TF over GST control) in the experiment with EHF. The binding signal was 1.22 fold enrichment (6-mer frequency, TF over GST control) with SPI1; 1.14 fold enrichment (6-mer frequency, TF over GST control) with SPIB; 1.07 fold enrichment (6-mer frequency, TF over GST control) in the experiment with ELK3.

For TACGAC, the binding signal in the experiment with FLI1 is 1.33 fold enrichment (6-mer frequency, TF over GST control); in the experiment with ELK1 it was 1.2 fold enrichment (6-mer frequency, TF over GST control); with GABPA it was 1.29 fold enrichment (6-mer frequency, TF over GST control); with ERG, 1.26 fold enrichment (6-mer frequency, TF over GST control); with ELF1, 1.27 fold enrichment (6-mer frequency, TF over GST control); with EHF, 1.23 fold enrichment (6-mer frequency, TF over GST control). Further, the binding signal is 1.25 fold enrichment (6-mer frequency, TF over GST control) with SPI1; 1.22 fold enrichment (6-mer frequency, TF over GST control) with SPIB; 1.36 fold enrichment (6-mer frequency, TF over GST control) with ELK3.

For ATGACG, the binding signal with FLI1 is 1.28 fold enrichment (6-mer frequency, TF over GST control); with ELK1, 1.44 fold enrichment (6-mer frequency, TF over GST control); with GABPA, 1.37 fold enrichment (6-mer frequency, TF over GST control); with ERG, 1.29 fold enrichment (6-mer frequency, TF over GST control); with ELF1 it was 1.34 fold enrichment (6-mer frequency, TF over GST control); with EHF, 1.21 fold enrichment (6-mer frequency, TF over GST control). Besides, the binding signal was 1.32 fold enrichment (6-mer frequency, TF over GST control) with SPI1; 1.43 fold enrichment (6-mer frequency, TF over GST control) with SPIB; 1.39 fold enrichment (6-mer frequency, TF over GST control) with ELK3.

TTTAAG: the binding signal with FLI1 was 1.3 fold enrichment (6-mer frequency, TF over GST control); in the experiment with ELK1, 1.33 fold enrichment (6-mer frequency, TF over GST control); in the experiment with GABPA, 1.38 fold enrichment (6-mer frequency, TF over GST control); with ERG it was 1.33 fold enrichment (6-mer frequency, TF over GST control); with ELF1, 1.34 fold enrichment (6-mer frequency, TF over GST control); with EHF, 1.27 fold enrichment (6-mer frequency, TF over GST control). Moreover, the binding signal with SPI1 was 1.42 fold enrichment (6-mer frequency, TF over GST control); with SPIB, 1.31 fold enrichment (6-mer frequency, TF over GST control); in the experiment with ELK3, 1.46 fold enrichment (6-mer frequency, TF over GST control).

As to CCAATT, the binding signal is 1.2 fold enrichment (6-mer frequency, TF over GST control) with FLI1; 1.24 fold enrichment (6-mer frequency, TF over GST control) in the experiment with ELK1; 1.25 fold enrichment (6-mer frequency, TF over GST control) with GABPA; 1.24 fold enrichment (6-mer frequency, TF over GST control) with ERG; 1.16 fold enrichment (6-mer frequency, TF over GST control) in the experiment with ELF1; 1.25 fold enrichment (6-mer frequency, TF over GST control) with EHF. Further, the binding signal with SPI1 is 1.23 fold enrichment (6-mer frequency, TF over GST control); with SPIB, 1.28 fold enrichment (6-mer frequency, TF over GST control); in the experiment with ELK3, 1.18 fold enrichment (6-mer frequency, TF over GST control).
